Here are results for 28 molecules from PubChem BioAssay AID504882 (Broad Institute, 2011).

SMILES strings stand for the structures. The whole screen tested about 1,200 compounds, of which about 290 (24%) were called active. Not shown: some 9% with an inconclusive outcome. No rule for the calls is given here. The list is a sample of the results. Entries with a potency or affinity are not part of this list.

This test is described as follows: LCL viability reduction – cell-based, plate reader, cherry-picks, set 2, cytotoxicity control, dose response (AID 504882). The note with it: EBV lymphoblastoid cells (LCL) viability; series mostly up to 19.5 µM.
Take `CCCCCC(=O)NC(=S)Nc1ccc(Br)cc1C`: the outcome was inactive. Under `Cc1cc(C(=O)CN2C(=O)c3ccccc3C2=O)c(C)n1Cc1cccs1` stands “inactive”; under `COc1ccc(C(=O)N(CN2CCCC2=O)c2cc(C)on2)cc1OC`, “inactive”; under `Cn1c(=O)[nH]c(=O)c2c1nc(CN1CCOCC1)n2CCCc1ccccc1`, “inactive”. As for `Cc1c(NC(=O)c2cc(-c3cccs3)nc3ccccc23)c(=O)n(-c2ccccc2)n1C`, the outcome was inactive. Regarding `CN(C1CCCCC1)S(=O)(=O)c1ccc(C(=O)N2CCN(c3nc4ccccc4s3)CC2)cc1`, the outcome was inactive. Next, `O=C(CN1C(=O)CCOc2ccccc21)Nc1ccc(Cl)c(S(=O)(=O)N2CCOCC2)c1`: “inactive”; `Cc1cccc(CNc2ncnc3ccc(-c4ccoc4)cc23)c1`: “inactive”; `COc1cc(-c2nc(C(=O)NCC3CCCO3)cc3c2[nH]c2ccccc23)cc(OC)c1OC` (stereo not drawn): “inactive”. For the molecule `CC(C)CC1C(=O)N(Cc2cn(CC3CCCCC3)nn2)CCS(=O)(=O)N1Cc1ccc(-c2ccc(F)nc2)cc1` (stereo not drawn), the outcome was inactive. Under `CCOC(=O)OC(C)OC(=O)[C@@H]1N2C(=O)[C@@H](NC(=O)[C@H](N)c3ccccc3)[C@H]2SC1(C)C` (stereo partly drawn) stands “inactive”. Next, `CCCc1cc(=O)[nH]c(SCC(=O)NC2CCCCC2)n1`: “inactive”; `Cc1ccc(C)c(N2CCN(S(=O)(=O)c3ccc4c(c3)CCN4C(=O)CCC(=O)O)CC2)c1`: “inactive”; `Cc1ccnc(SCCn2c(N3CCN(c4ccccc4)CC3)nc3c2c(=O)[nH]c(=O)n3C)n1`: “inactive”. Next, `O=C(CCC(=O)NNC(=O)Nc1cccc(Cl)c1)NCc1ccccc1`: “inactive”; `Cc1ccccc1C(=O)NC(=S)Nc1ccc(N2CCN(C(=O)c3ccccc3)CC2)cc1`: “inactive”; `COCCNC(=O)NC12CC3(C)CC(C)(CC(C)(C3)C1)C2`: “inactive”.

On to `COCCn1c(SCc2ccc(C(=O)OC)o2)nnc1-c1c[nH]c2ccccc12`, for which the outcome was inactive. As for `COc1ccc(C(=O)Nc2cccc(C(=O)N/N=C/c3ccc(OC)cc3OC)c2)cc1`, the call was inactive.

On to `CCOc1ccc(OCc2cccc(C(=O)N3CCCC3)c2)cc1`, for which the result was inactive.

Turning to `O=S(=O)(N/N=C/c1ccccc1F)c1ccccc1`, the outcome was inactive. As for `CSc1nc2cc3c(cc2n1C(=O)c1ccc(C)cc1)OCCO3`, the call was inactive. Next, `Nc1cc2ccncc2c2ccccc12`: “inactive”; `CC(C)NCC(O)COc1cccc2ccccc12` (stereo not drawn): “inactive”.

As to `COc1ccc(-n2c(C)c([N+](=O)[O-])c3ccc(O)c(CN(C)C)c32)cc1`, the call was inactive. Under `Cc1ccc(C(=O)NCC(=O)N(C)Cc2cccc(F)c2)s1` stands “inactive”. With `COc1ccc(-n2c(C)c(C(C)=O)c3cc(O)ccc32)cc1`, the molecule was classed as inactive. For the molecule `CC(CNC1CCCCC1)OC(=O)c1ccccc1` (stereo not drawn), the result was inactive.
